Test results: the supplement of paper PMC8253809
“And” between values parts separate entries of the source, which are not always exact repeats. Equal values may be shown once.

Columns and labels:
Experiment in all cases: growth inhibition (% activity, log2 RLU normalised to DMSO / staurosporine); higher = more growth inhibition
Settings in all cases: 33 µM
[1] = test system: DIPGX29 (H3.3 K27M diffuse intrinsic pontine glioma line)
Outline: (§1)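 In triplicate, pHGG cell lines and H9-derived neural stem cells were treated for 7 days at 37 °C, 5% CO2 with approved drugs at a single final concentration of about 33 μM, added by pin tool. CellTiter-Glo luminescence, after log2 transformation, was normalised on each plate to % activity between solvent and positive control wells. Growth inhibition is reported as the median across replicates.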

[2] = test system: DIPGX37 (H3.3 K27M diffuse intrinsic pontine glioma line)
Outline: as §1

[3] = test system: DIPGX7 (H3.3 K27M diffuse intrinsic pontine glioma line)
Outline: as §1

[4] = test system: DIPGX9 (diffuse intrinsic pontine glioma line)
Outline: as §1

[5] = test system: HGGX39 (paediatric high-grade glioma line)
Outline: as §1

[6] = test system: HGGX6 (H3.3 G34R paediatric high-grade glioma line)
Outline: as §1

[7] = test system: HNSC
Outline: as §1

[8] = test system: SUDIPGIV (diffuse intrinsic pontine glioma line)
Outline: as §1

[9] = test system: SUDIPGVI (diffuse intrinsic pontine glioma line)
Outline: as §1

[10] = test system: SUDIPGXIII (diffuse intrinsic pontine glioma line)
Outline: as §1

| Structure (SMILES) | growth inhibition [1] | growth inhibition [2] | growth inhibition [3] | growth inhibition [4] | growth inhibition [5] | growth inhibition [6] | growth inhibition [7] | growth inhibition [8] | growth inhibition [9] | growth inhibition [10] |
| --- | --- | --- | --- | --- | --- | --- | --- | --- | --- | --- |
| Clc1ccc(C(Cn2ccnc2)OCc2c(Cl)cccc2Cl)c(Cl)c1 (stereo not given) | 2.72% | 3.03% | 3.97% | 3.76% | 8.33% | 5.87% | 4.09% | 11.2% | 2.55% | 10.5% |
| CCCc1nc2c(C)cc(-c3nc4ccccc4n3C)cc2n1Cc1ccc(-c2ccccc2C(=O)O)cc1 | -1.54% | -0.467% | -0.895% | -0.132% | -1.04% | -1.06% | -0.614% | -2.37% | 0.572% | -1.14% |
| CC(=O)Nc1ccccc1 | -2.81% | -0.334% | -1.79% | -2.39% | -2.41% | -0.159% | -3.95% | -0.657% | -5.47% | 0.153% |
| CCc1c2c(nc3ccc(OC(=O)N4CCC(N5CCCCC5)CC4)cc13)-c1cc3c(c(=O)n1C2)COC(=O)[C@]3(O)CC | 6.04% and 11.2% | 2.87% and 1.26% | 5% and 16.3% | 7.83% and 32.1% | 13.7% and 30.1% | 7.49% and 10.4% | 55.3% and 54.4% | 49.3% and 46.9% | 1.04% and 3.21% | -12% and 3.28% |
| CCNC(=O)CCC/C=C\C[C@@H]1[C@@H](/C=C/[C@@H](O)CCc2ccccc2)[C@H](O)C[C@@H]1O | 0.795% | 0.309% | 1.77% | 0.624% | 3.66% | 1.1% | 1.72% | 0.456% | 0.646% | -0.283% |
| Nc1cccc2c1C(=O)N(C1CCC(=O)NC1=O)C2=O (stereo not given) | 0.275% | 2% | 0.718% | -0.934% | -1.86% | -0.402% | 0.283% | -0.313% | 0.743% | -1.19% |
| CCCCC1C(=O)N(c2ccccc2)N(c2ccccc2)C1=O | -0.206% | -1.51% | -0.44% | -1.82% | -1.47% | -2.46% | 0.0851% | -3.3% | -4.73% | -0.592% |
| O=C(O)C1=CO[C@@H](O[C@@H]2O[C@H](CO)[C@@H](O)[C@H](O)[C@H]2O)[C@@H]2C(CO)=CC[C@H]12 | -3.84% | -2.61% | -0.0942% | -1.59% | -2.13% | -4.13% | 9.11% | -1.22% | -7.67% | -1.52% |
| CC(=O)O[C@@]12CO[C@@H]1C[C@H](O)[C@@]1(C)C(=O)[C@H](O)C3=C(C)[C@@H](OC(=O)[C@H](O)[C@@H](NC(=O)OC(C)(C)C)c4ccccc4)C[C@@](O)([C@@H](OC(=O)c4ccccc4)[C@H]21)C3(C)C | 8.91% | 8.27% | 8.76% | 19.3% | 24.5% | 15.8% | 55.1% | 21.6% | 8.93% | 6.64% |
| O=C(CCCN1CC=C(n2c(=O)[nH]c3ccccc32)CC1)c1ccc(F)cc1 | -2.81% | -3.22% | 1.35% | -2.63% | -0.994% | -4.16% | 3.11% | -2.04% | -2.84% | 0.682% |
| Nc1ncnc2c1ncn2[C@@H]1O[C@H](COP(=O)(O)OP(=O)(O)OP(=O)(O)O)[C@@H](O)[C@H]1O | 1.45% | 3.53% | 0.965% | 2.77% | 1.53% | 2.37% | 1.17% | 0.305% | 3.67% | 1.19% |
| CN(C)CC/C=C1/c2ccccc2COc2ccc(CC(=O)O)cc21 | 1.93% | 3.18% | 2.2% | 2.77% | 2.27% | 2.49% | -0.124% | -0.355% | 2.4% | 0.825% |
| CN1CC(=O)N2[C@H](c3ccc4c(c3)OCO4)c3[nH]c4ccccc4c3C[C@@H]2C1=O | -0.154% | 2.3% | 0.64% | 0.257% | 2.46% | 0.71% | -0.244% | 0.899% | -1.44% | 2.73% |
| C[C@]12CC[C@@H]3c4ccc(O)cc4CC[C@H]3[C@@H]1C[C@@H](O)[C@@H]2O | -2.64% | -2.04% | -1.85% | -3.27% | -3.05% | -3.15% | 1.55% | -0.339% | -10.4% | 1.55% |
| C[C@H]1c2cccc(O)c2C(=O)C2=C(O)[C@]3(O)C(=O)C(C(N)=O)=C(O)[C@@H](N(C)C)[C@@H]3[C@@H](O)[C@@H]21 | 0.731% | -0.495% | 1.55% | 1.62% | 6.11% | 0.474% | 25.5% | 10.2% | -0.454% | -2.03% |
| C=C1c2c(Cl)ccc(O)c2C(=O)C2=C(O)[C@]3(O)C(=O)C(C(N)=O)=C(O)[C@@H](N(C)C)[C@@H]3[C@@H](O)[C@H]12.O=C(O)c1cc(S(=O)(=O)O)ccc1O | 3.13% | 1.57% | 2.88% | 2.29% | 8.03% | 6.26% | 8.17% | 7.96% | 4.89% | 3.19% |
| CCOC(=O)c1ccc(C#Cc2ccc3c(c2)C(C)(C)CCS3)nc1 | 3.83% | -0.285% | 6.1% | 9.38% | 8.54% | 6.5% | 6.59% | 8.53% | 4.1% | 1.82% |
| CN(C)CCc1c[nH]c2ccc(Cn3cncn3)cc12 | -0.697% | 0.65% | -0.925% | 0.553% | 1.2% | 1.15% | -1.13% | -0.297% | 1.51% | -0.819% |
| CCC(=O)OCC(=O)[C@@]1(OC(=O)CC)[C@@H](C)C[C@H]2[C@@H]3CCC4=CC(=O)C=C[C@]4(C)[C@@]3(F)[C@@H](O)C[C@@]21C | 0.0157% | 2.23% | 0.0573% | 4.05% | 3.08% | 1.77% | -4.87% | -0.108% | 0.781% | 1.98% |
